The source of these data is PubChem BioAssay AID1981 (Southern Research Specialized Biocontainment Screening …, 2009).

The whole screen tested about 2,200 compounds, of which about 480 (22%) were called active. How the calls were made is not given here. A selection follows. Results with a measured potency or affinity are listed apart.

A short description of the experiment: S. Typhimurium GFP fluorescence modified counterscreen for PhoP regulon inhibitor project dose response (AID 1981). As to conditions: 4 h; series mostly up to 150 µM. Background: Counterscreens check selectivity or assay interference.
Consider `CC(C)(C)NC(=O)CSc1nnc(-c2ccncc2)o1`, for which the result was inactive.
For `COc1ccccc1/C=C1\CCCC2=C1Nc1nnnn1C2c1ccccc1OC` (centres undefined) the value was “inactive”.
Consider `COC(=O)c1sccc1NC(=O)CSc1ccccc1NS(=O)(=O)c1ccc(Cl)cc1`, for which the molecule was called inactive.
For `O=[N+]([O-])c1ccc(NCCCNS(=O)(=O)c2ccccc2)c(Cl)c1` the value was “inactive”; for `CCC(C)C(NC(=O)OCc1ccccc1)C(=O)OCN1C(=O)c2ccccc2C1=O` (centres undefined), “inactive”; for `c1ccc(-c2ncnc3nc4n(c23)CCC4)cc1`, “inactive”.
Consider `CCn1nnc(-c2ccccc2NC(=O)c2ccc(-n3cnnn3)cc2)n1`, for which the outcome was inactive.
Take `Cc1cc(-c2csc(N)n2)c(C)n1C`: the outcome was inactive.
For `COc1cc(NC(=O)Nc2cccc(Cl)c2)c(OC)cc1NC(=O)CN1CCCCC1` the value was “inactive”; for `CN(C)CCNc1nc(-c2ccccc2)nnc1C(F)(F)F`, “inactive”.
Turning to `Cc1cc(NCCN2CCOCC2)n2ncc(-c3ccccc3)c2n1`, the result was inactive.
For `COc1cc(C2SCC(=O)N2c2nnc(C34CC5CC(CC(C5)C3)C4)s2)cc(OC)c1OC` (centres undefined) the value was “inactive”.
In the case of `N#CCC1c2ccccc2CCN1C(=O)Nc1ccc(Cl)cc1` (centres undefined), the outcome was inactive.
On to `CC1(C)CC(=O)C=C(Nc2ccc(Br)cn2)C1`, for which the call was inactive.
On to `COCCNC(=O)CSCc1c(F)cccc1Cl`, for which the molecule was classed as inactive.
As for `Cc1ccc(C(=O)Oc2cccc(NC(=O)c3cccs3)c2)cc1S(=O)(=O)N1CCOCC1`, the result was inactive.
Turning to `NC(=O)c1ccccc1N=Cc1ccccn1`, the result was inactive.
For the molecule `Cc1cc(C)cc(NC(=O)CSc2nc3c(c(=O)[nH]2)CN(Cc2ccc(F)cc2)CC3)c1`, the molecule was called inactive.
As for `COC(=O)C1(O)CC(C(C)C)=NN1C(=O)c1ccc(Cl)cc1` (centres undefined), the molecule was called inactive.
On to `Cc1cccc(CN(C)C)c1OC(=O)N(C)C`, for which the molecule was called inactive.
Consider `Cc1ccc(/C=C2\SC(=S)N(Cc3ccccc3)C2=O)o1`, for which the call was inactive.
The value for `COc1ccc(NC2=Nc3cccc4cccc2c34)cc1` was “inactive”; that for `Oc1cccc2ccc[n+](CC(O)Cn3c4ccccc4c4ccccc43)c12` (centres undefined) was “inactive”.
Consider `O=C(CSc1ncnc2ccccc12)Nc1cc(S(=O)(=O)N2CCCCC2)ccc1Cl`, for which the molecule was classed as inactive.
As for `COc1ccc(NS(=O)(=O)c2cc(C)ccc2NC(=O)c2cc(C)oc2C)cc1`, the molecule was called inactive.
The value for `COc1ccc(C)cc1C(=O)CCC(=O)Nc1ccccc1N1CCOCC1` was “inactive”; that for `O=C(CN1CCC(NC(=O)c2cccc(F)c2)CC1)NCc1ccccc1F` was “inactive”.
In the case of `CCn1cc(C(=O)NCc2ccncc2)c(=O)c2cc(F)c(N3CCN(C(=O)c4ccco4)CC3)cc21`, the molecule was classed as inactive.
For the molecule `CCCOc1ccc(C(=O)N2CCCC2C(=O)O)cc1` (centres undefined), the outcome was inactive.
The value for `CCCOc1ccc(C(=O)CCC(=O)OCC(=O)N2CC(=O)Nc3ccccc32)cc1` was “inactive”; that for `O=C(Nc1nc(-c2ccncc2)cs1)C1c2ccccc2Oc2ccccc21` was “inactive”; that for `O=C1c2[nH]nc(-c3ccccc3O)c2C(c2ccc(F)cc2)N1Cc1ccco1` (centres undefined) was “inactive”.
Regarding `CCCCNC(=O)OC1CCS(=O)(=O)C1` (centres undefined), the result was inactive.
Turning to `COC(=O)c1ccccc1NC(=O)NCc1ccc2c(c1)OCO2`, the molecule was classed as inactive.
Consider `O=C(CN1CCCCCC1)Nc1cccc(Br)c1`, for which the outcome was inactive.
Turning to `C=CCSc1nnc(-c2ccc(Cl)cc2Cl)o1`, the outcome was inactive.
Take `CCCCCOc1ccc(NC(=O)C(=O)NCCC2=CCCCC2)cc1`: the result was inactive.
For `Cc1ccc(OCC(=O)N2CCN(S(=O)(=O)c3ccccc3)CC2)c([N+](=O)[O-])n1` the value was “inactive”.
The value for `Cc1nc(CC(=O)c2ccc(O)cc2O)cs1` was “inactive”; that for `CCc1c(C)c2cc(Cl)c(O)c(CN3CCCCC3)c2oc1=O` was “inactive”.
`Cc1onc(-c2c(F)cccc2Cl)c1C(=O)Nc1cccc(Cn2cccn2)c1`: the molecule was classed as inactive.
Consider `NC(CSC12CC3CC(CC(C3)C1)C2)C(=O)O` (centres undefined), for which the outcome was inactive.
The value for `Cn1c(CN2CCCCC2)nc2cc(NS(=O)(=O)c3ccc(Cl)cc3)ccc21` was “inactive”.
For `COc1ccc2c(c1)[nH]c1c(N3CCN(Cc4ccc5c(c4)OCO5)CC3)ncnc12` the value was “inactive”; for `O=C(NCCNc1ccc([N+](=O)[O-])cc1C(F)(F)F)c1ccc(F)cc1`, “inactive”.
On to `COCCNS(=O)(=O)c1cccn1-c1ncc(C(F)(F)F)cc1Cl`, for which the molecule was called inactive.
`CCCCn1c(SCC(=O)Nc2nnc(CC)s2)nc2c1c(=O)n(C)c(=O)n2C`: the outcome was inactive.
For `CCn1nc(C(=O)NCc2ccco2)c(Cl)c1Cl`, the molecule was called inactive.
`CCOC(=O)CSc1n[nH]c(NC(=O)c2cccc(C)c2)n1`: the molecule was called inactive.
The value for `Cc1cccc(C(=O)NC(=S)Nc2ccc(N3CCOCC3)cc2)c1` was “inactive”; that for `Cc1cc(C)c2nc(NNC(=O)c3ccc(S(=O)(=O)N4CCc5ccccc5C4)cc3)sc2c1` was “inactive”; that for `O=C(O)CCCCCN1C(=O)c2ccc(C(=O)O)cc2C1=O` was “inactive”.
Turning to `O=C(/C=C/c1ccccc1Cl)c1ccccc(=O)c1O`, the call was inactive.
On to `Cc1ccc(NC(=O)c2ccccc2)s1`, for which the result was inactive.
For the molecule `CC1=C(C(=O)Nc2cccnc2)C(c2ccccn2)n2nnnc2N1` (centres undefined), the outcome was inactive.
With `Cc1cccnc1NC(=O)CCCN1C(=O)c2ccccc2C1=O`, the result was inactive.
The value for `CC(=O)c1cccc(NC(=O)Nc2cccs2)c1` was “inactive”; that for `CC1(C)CC(=O)C=C(Nc2ccccc2NC(=O)c2cnccn2)C1` was “inactive”.
For `COc1ccc(N2CCN(C(=O)Nc3ccc(S(=O)(=O)N(C)C)cc3)CC2)cc1`, the molecule was called inactive.
Regarding `Cc1ccc(S(=O)(=O)N(CC(=O)N=Nc2c(O)[nH]c3ccccc23)c2ccc(C)c(C)c2)cc1`, the result was inactive.
On to `NC(N)=Nc1nc(C2COc3ccccc3O2)cs1` (centres undefined), for which the call was inactive.
For `O=C(CSCc1nc2ccccc2[nH]1)Nc1ccc2ccccc2c1` the value was “inactive”.
As to `COc1cc(CNCc2ccccn2)ccc1OCC(=O)NC(C)(C)C`, the molecule was called inactive.
Turning to `O=S(=O)(/N=C(/Nc1cccc2ccccc12)c1ccccc1)c1cccs1`, the call was inactive.
On to `FC(F)(F)COc1nc(OCC(F)(F)F)nc(N2CCN(c3ccccc3)CC2)n1`, for which the call was inactive.
For the molecule `COc1cccc(C2CC(=O)Nc3cc(OC)c(OC)c(OC)c32)c1OC` (centres undefined), the outcome was inactive.
For the molecule `COCCn1c(-c2ccccc2F)n[nH]c1=S`, the result was inactive.
For `C1=C(CCNc2ncnc3c2[nH]c2ccccc23)CCCC1` the value was “inactive”.
Regarding `COc1ccc(C(=O)NCCC2=CCCCC2)cc1OC`, the molecule was classed as inactive.
For `O=C(NC1CCCCC1)n1c(=O)oc2ccc(Cl)cc21` the value was “inactive”; for `COc1ccc(C2C(C(=O)c3cccs3)=C(O)C(=O)N2c2nnc(C)s2)cc1OC` (centres undefined), “inactive”.
Take `Nc1ccc2c(c1)C(=O)N(CC1CCCO1)C2=O` (centres undefined): the molecule was classed as inactive.
The value for `c1ccc(CNc2c3c(nc4ccccc24)CCC3)cc1` was “inactive”; that for `CCc1ccc(Nc2nc(N)nc(CSc3nc4ccccc4s3)n2)cc1` was “inactive”; that for `Cc1cccc(Nc2nc(N)nc(CN3CCN(c4ccccc4)CC3)n2)c1` was “inactive”.
Turning to `Oc1cccc(Nc2c3ccccc3nc3ccccc23)c1`, the molecule was called inactive.
Consider `CCOc1ccc(Nc2nc(NCCN3CCOCC3)nc(OC)n2)cc1`, for which the result was inactive.
The value for `Cc1cccc(N2CCc3c2nc2ccccc2c3N)c1` was “inactive”; that for `Cc1cccc(Nc2c3c(nc4ccccc24)CCC3)c1` was “inactive”; that for `CCOC(=O)c1cnc2ccccc2c1Nc1ccc2c(c1)OCCO2` was “inactive”.
With `CC1(C)CC(=O)C(C=Nc2ccc(Cl)cn2)=C(O)C1`, the result was inactive.
The value for `Cc1cc(C)n(-c2ccc(C(=O)OCC(=O)Nc3ccc([N+](=O)[O-])cc3)cc2)n1` was “inactive”.
Consider `O=C(NCCc1ccc(Cl)cc1)/C(=C/c1cccnc1)NC(=O)c1ccccc1`, for which the molecule was called inactive.
In the case of `S=C(NCc1cccnc1)Nc1cccc(Cl)c1`, the result was inactive.
For the molecule `CCOc1ccc(S(=O)(=O)Nc2ccc(C(=O)N/N=C/c3c(C)nn(-c4ccccc4)c3N3CCCC3)cc2)cc1`, the molecule was classed as inactive.
In the case of `Cc1cccc(NC(=O)Cn2c(/C=C/c3ccccc3)nc3ccccc32)c1`, the call was inactive.
For the molecule `CC1CCCCN1Cc1cnc(Cl)s1` (centres undefined), the result was inactive.
For `Cc1ccc2nc(Cc3ccc(N)cc3)[nH]c2c1`, the call was inactive.
As for `Cc1ccc(-c2csc(N=C(N)N)n2)c(C)c1`, the molecule was classed as inactive.
As for `Cc1ccc(-c2nc3ccccc3s2)cc1S(=O)(=O)N1CCCC1`, the molecule was called inactive.
For `Cn1c(SCC(=O)N2c3ccccc3CCc3ccccc32)nnc1-c1cc2ccccc2cc1O` the value was “inactive”; for `O=S(=O)(NC1=NCCCCC1)c1cccs1`, “inactive”; for `Cc1ccc(NC(=O)C2CC(=O)NC(N3CCCCC3)=N2)cc1Cl` (centres undefined), “inactive”.
`Cc1nn(CCOc2ccccc2)c(=O)n1-c1ccc(F)cc1`: the result was inactive.
As for `CC(Cc1ccccc1Sc1ccccc1O)N(C)C` (centres undefined), the molecule was classed as inactive.
As to `CC(CCc1ccccc1)NC(=O)c1ccccc1` (centres undefined), the result was inactive.
As to `CC(C)CCn1c(SCC(=O)N2CC(=O)Nc3ccccc32)nc2scc(-c3cccs3)c2c1=O`, the result was inactive.
In the case of `O=C(O)C1(P(=O)(c2ccccc2)c2ccccc2)CCC1`, the outcome was inactive.
Turning to `N#Cc1c(-c2ccccc2)ccn(Cc2cccc(Cl)c2)c1=O`, the molecule was called inactive.
In the case of `COc1ccc(-c2nc3ncccc3n2O)cc1`, the result was inactive.
As to `Nc1ccccc1NC1=CC(=O)CC(c2ccco2)C1` (centres undefined), the molecule was classed as inactive.
`CCn1cc(C(=O)O)c(=O)c2cnc(N3CCN(C(=S)NC(=O)c4ccc(Cl)cc4)CC3)nc21`: the outcome was inactive.
With `CCn1cc(C(=O)OCC(=O)Nc2ccc(S(=O)(=O)N3CCCC3)cc2)c(=O)c2ccc(C)nc21`, the result was inactive.
In the case of `COc1ccccc1N1CCN(C(=O)CSc2nc3ccccc3o2)CC1`, the molecule was called inactive.
As to `O=C(O)Cn1cc(C(=O)c2ccco2)c2ccccc21`, the molecule was classed as inactive.
For `O=S(=O)(c1ccc(S(=O)(=O)N2CCN(C/C=C/c3ccccc3)CC2)cc1)N1CCCC1`, the molecule was called inactive.
Take `NS(=O)(=O)c1ccc(Nc2nc(-c3ccc(O)cc3)cs2)cc1`: the outcome was inactive.
Take `Fc1cccc(NCc2cn3ccccc3n2)c1`: the molecule was classed as inactive.
`CNc1nnc(-c2cccc(N(C)C)c2)s1`: the outcome was inactive.
For `COC(=O)c1c(C)[nH]c(C(C)=O)c1C`, the molecule was called inactive.
The value for `COc1ccc2c(c1)C1C=CCC1C(c1cc3c(cc1Br)OCO3)N2` (centres undefined) was “inactive”; that for `COc1ccc(C(=O)N2CCc3cc(OC)c(OC)cc3C2)cc1OC` was “inactive”; that for `COc1ccc(S(=O)(=O)N2CCN(Cc3ccccc3)CC2)cc1` was “inactive”.
For `COc1ccc(C(=O)On2c(-c3ccc(Br)cc3)nc3ccccc3c2=O)cc1`, the molecule was classed as inactive.
